TDP1 cell CPT: qHTS for Inhibitors of human tyrosyl-DNA phosphodiesterase 1 (TDP1): qHTS in cells in presence of CPT | chicken DT40 Tdp1-/-;hTDP1 cells + 20 nM CPT, ATP luminescence, 48 h | Potency, µM (series often up to 46.2 µM), without a hit: at the highest dose activity change, negative = growth inhibition, hits mostly inhibitors | hit rate 12% among 420,000; also: nearly all actives have a fitted effect of over 55% in size
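Cell growth measured by CellTiter-Glo luminescence after a minimum 48 h, 37 C compound exposure with 20 nM CPT in Tdp1-knockout DT40 cells stably expressing hTDP1, seeded 400/well; qHTS titration format.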
ELG1 DNA repair: qHTS screen for small molecules that inhibit ELG1-dependent DNA repair in human embryonic kidney (HEK293T) cells expressing luciferase-tagged ELG1 | HEK293T ELG1-luciferase reporter, luminescence, 16 h; DNA damage induced by 5-fluorouridine | Potency, µM (titrated, usually from 46.1 µM), for inactives: top-dose activity change, negative = inhibition, usual class: inhibitors | hit rate 2.3% among 330,000; also: nearly all actives have a fitted effect of over 55% in size
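Luminescence from the luciferase reporter, measured 30 min after ONE-Glo reagent at room temperature, was the read-out. Beforehand, 2,000 cells per well were exposed for 16 hr at 37 °C to 5-fluorouridine together with compound or vehicle.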
DT40 TDP1 no CPT: qHTS for Inhibitors of human tyrosyl-DNA phosphodiesterase 1 (TDP1): qHTS in cells in absence of CPT; DT40 Tdp1-/- hTDP1 cells, no CPT, ATP luminescence, 48 h; Potency, µM (doses to about 46.2 µM), for the others: at the highest dose activity change, negative = growth inhibition, most hits filed as inhibitors; hit rate 15% among 420,000; AID 686978, 2013; also: nearly all actives have a fitted effect of over 55% in size
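Cells were dispensed at 400 per well, compounds added by pin tool, plates incubated ≥48 hr at 37 °C, then CellTiter-Glo added for 30 min at room temperature before luminescence reading. Line: DT40 Tdp1-/- complemented with hTDP1; camptothecin omitted.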
RORg inh: qHTS for inhibitors of ROR gamma transcriptional activity. Drosophila S2 Gal4-RORgamma UAS-luciferase reporter, 20 h. Nuclear receptor ROR-gamma (Mus musculus), P51450. hit rate 5.4% among 310,000. Potency, µM (top dose mostly 53.6 µM), without a hit: at the top dose activity change, negative = inhibition, hits mostly inhibitors; also: nearly all actives have a fitted effect of over 60% in size
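Read-out: Photinus luciferase luminescence; inhibitors lower reporter signal. Insect Schneider cells with Gal4-ROR gamma fusion under metallothionein promoter, UAS reporter; 700 uM final copper sulfate induction, 20 hr, ambient temperature.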
Gal4-VP16 FLuc: VP16 counterscreen qHTS for inhibitors of ROR gamma transcriptional activity; Drosophila S2 Gal4-VP16 UAS-luciferase, luminescence, 20 h; Potency, µM (series often up to 53.6 µM), for inactives: at the highest dose activity, negative = inhibition, actives largely listed as inhibitors; hit rate 3.5% among 310,000; AID 2546, 2010;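 also: Gal4-VP16 expression switched on by copper sulfate through the metallothionein promoter; nearly all actives have a fitted effect of over 50% in size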
ALOX12 inh: Primary qHTS assay for inhibitors of human arachidonate 12S-lipoxygenase (ALOX12): Round 2; purified 12hLO, xylenol orange hydroperoxide absorbance; Potency, µM (top dose mostly 108 µM), for inactives: at the top dose activity change, negative = inhibition, usual class: inhibitors; Polyunsaturated fatty acid lipoxygenase ALOX12 (Homo sapiens), P18054; hit rate 1.1% among 580,000
Target sequence (P18054 whole entry, looked up): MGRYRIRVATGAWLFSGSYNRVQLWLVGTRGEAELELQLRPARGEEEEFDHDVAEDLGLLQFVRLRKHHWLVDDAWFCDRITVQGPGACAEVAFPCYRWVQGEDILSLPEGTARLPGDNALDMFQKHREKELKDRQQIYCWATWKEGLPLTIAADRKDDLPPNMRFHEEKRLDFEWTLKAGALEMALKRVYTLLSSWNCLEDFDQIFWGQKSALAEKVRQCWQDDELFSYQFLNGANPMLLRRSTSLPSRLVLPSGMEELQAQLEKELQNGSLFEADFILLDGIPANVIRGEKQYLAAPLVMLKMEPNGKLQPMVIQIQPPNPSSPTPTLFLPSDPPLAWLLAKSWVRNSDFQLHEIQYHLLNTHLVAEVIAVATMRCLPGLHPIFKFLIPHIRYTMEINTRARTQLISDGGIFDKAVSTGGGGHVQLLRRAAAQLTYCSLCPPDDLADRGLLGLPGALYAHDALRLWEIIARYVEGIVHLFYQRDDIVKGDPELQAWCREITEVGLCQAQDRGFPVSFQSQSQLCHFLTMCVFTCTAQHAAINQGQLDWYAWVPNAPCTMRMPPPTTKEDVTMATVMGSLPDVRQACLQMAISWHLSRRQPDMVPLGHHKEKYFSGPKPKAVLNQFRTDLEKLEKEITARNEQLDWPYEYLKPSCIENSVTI
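Purified human 12hLO at 150 nM in 25 mM Hepes, 0.01% Triton X-100, pH 7.0, preincubated 15 min at room temperature with compound. Reaction started with 40 uM arachidonic acid, 30 min at room temperature. Hydroperoxide measured by Fe-xylenol orange, 573/405 nm absorbance ratio.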
Active calls of the source: *; i = inactive; u = inconclusive; x = no result shown; [ ] = dose if it differs, or a comment. Most compounds without a hit are left out; they make up all but 15% or so of the library. Calls follow the shape of the dose curve; as a rule, active = well fitted curve in the direction sought with a large enough effect; inconclusive = small, poorly fitted or top-dose-only effect, or another doubt; inactive = no such curve, though single readings can be large; an effect the other way counts as inactive or inconclusive. % is scaled to controls: 0 for no effect and ±100 for the full control effect; potency is read from the fitted curve at half-maximal effect.

SMILES	TDP1 cell CPT	ELG1 DNA repair	DT40 TDP1 no CPT	RORg inh	Gal4-VP16 FLuc	ALOX12 inh
COc1cc(/C=N/Nc2cccc3cccnc23)cc(OC)c1O	u	u	16.4µM*	10µM*	u	-25.9%
COc1ccccc1N(C)S(=O)(=O)c1ccc(C(=O)Nc2cccc(S(=O)(=O)N3CCOCC3)c2)cc1	u	x	10.3µM*	x	x	20.5%
CCN1C(=O)[C@H]2[C@@H](c3ccc(-c4ccc(F)cc4)cc3)N[C@@](C)(C(=O)OC)[C@H]2C1=O	23.1µM*	-2.8%	20.6µM*	x	x	-9.2%
O=C(N[C@H]1C/C=C\C[C@@H](CC(=O)N(CCO)Cc2ccccc2)C(=O)NC[C@H](c2ccccc2)OC1=O)OCC1c2ccccc2-c2ccccc21	3.66µM*	u	4.11µM*	x	x	u
CCCCN(C)C(=O)c1sc(=O)n(CC(=O)c2ccccc2OC)c1C	u	x	u	x	x	6.2%
COc1cc(/C=C2\SC(=S)NC2=O)ccc1OS(=O)(=O)c1ccccc1	x	-15.3%	x	u	1.1%	x
CC(C)NC(=O)CCCC(=O)NCC1(c2ccccc2)CC1	x	x	x	x	x	54.0%
CCC(CO)NS(=O)(=O)c1cc(Cl)ccc1Cl (configuration not stated)	x	x	x	x	x	-6.5%
Cc1cccc(/C=N/NC(=O)C2CC2)c1	x	x	x	x	x	15.5%
CC1C/C(=C/c2cccs2)C(=O)/C(=C/c2cccs2)C1 (configuration not stated)	-27.0%	u	u	26.1%	20.3%	u
CCOC(=O)c1c(C)[nH]c(C)c1C(=O)CSc1nnc(-c2ccc(OC(F)F)cc2)o1	u	u	11.6µM*	u	u	-6.3%
Clc1ccc(CNc2ccc3nnc(-c4ccccc4)n3n2)cc1	2.06µM*	-3.7%	4.11µM*	20.9%	-2.2%	u
O=C(CSc1nccn1-c1cccc(Cl)c1)NO	u	7.3%	-22.7%	-31.6%	-4.8%	-5.2%
CCC(NC(=O)C1CCOC1)C12CC3CC(CC(C3)C1)C2 (configuration not stated)	x	x	x	x	x	-0.1%
CCC(NC(=S)NCc1ccc(F)cc1)c1ccccc1 (configuration not stated)	u	-9.9%	u	3.55µM*	3.16µM*	u
COc1ccc(CNC(=O)C(C)N(Cc2ccccc2OC)C(=O)c2snc(C(N)=O)c2N)cc1 (configuration not stated)	u	u	u	10µM*	24.2%	-12.0%
Cc1ccc(-c2nnc(N3CCN(C(=O)CSc4ncn[nH]4)CC3)c3ccccc23)cc1	16.4µM*	0.0%	u	-6.3%	0.2%	0.6%
CC(=O)c1ccc2c(c1)OCCOCCOc1ccccc1OCCOCCO2	18.4µM*	0.0%	23.1µM*	12.8%	-18.9%	0.0%
CCO[C@H]1CN(Cc2ccc(OC)c(OCc3cccc(F)c3)c2)C[C@@H]1O	x	x	x	x	x	4.1%
Cc1ccc2cc(C#N)c(N3CCCN(C(=O)c4cnccn4)CC3)nc2c1	u	u	u	-10.4%	-0.2%	-23.9%
O=C(Nc1ccc(-c2nc3cccnc3s2)cc1)c1ccc(Br)o1	11.6µM*	u	8.2µM*	-32.7%	-9.8%	-21.7%
COc1ccc(NC(=O)N2CCN(c3nc4ccccc4n3Cc3ccccc3)CC2)c(OC)c1	x	x	x	x	x	-7.6%
O=C(Nc1ccccc1Oc1cccnc1)C1CCCN(Cc2cccc(Cl)c2)C1 (configuration not stated)	-29.5%	-9.9%	-16.3%	3.2%	3.9%	u
COc1ccc(-c2oc(=O)c3cc(OC)c(OC)cc3c2C#CCCO)cc1	u	16.4µM*	20.6µM*	x	x	u
O=C(N[C@@H]1C/C=C\C[C@@H](CC(=O)N(CCO)Cc2ccccc2)C(=O)NCCOC1=O)OCC1c2ccccc2-c2ccccc21	16.4µM*	-28.1%	9.2µM*	x	x	x
SMILES	TDP1 cell CPT	ELG1 DNA repair	DT40 TDP1 no CPT	RORg inh	Gal4-VP16 FLuc	ALOX12 inh
CCOc1cc(/C=N/NC(=O)C(N)=O)cc(Br)c1O	0.2%	u	3.1%	4.1%	2.2%	-13.1%
COc1cccc(NC(=O)CN(C)CC(=O)NC(=O)NCc2ccccc2)c1	x	x	x	x	x	-5.4%
COc1ccc(-c2cc(=O)c3c(O)cc(O)cc3o2)cc1	u	u	23.7µM*	u	-1.5%	-16.3%
O=C(NCCOc1ccccc1Cl)c1ccc2c(c1)S(=O)(=O)c1cc(Cl)ccc1C2=O	u	-29.9%	-27.1%	x	x	-2.7%
CCCN(CCC)c1ccc(/C=C/c2ccnc3ccccc23)cc1	7.08µM*	x	5.01µM*	x	x	x
CCN1CCCc2cc(CN(CCN3CCOCC3)C(=S)Nc3ccccc3C)ccc21	-17.5%	8.7%	0.8%	4.9%	-10.5%[10 µM]	u
CN1CC2(CCCN(Cc3cc4ccccc4n(C)c3=O)C2)OC1=O (configuration not stated)	x	x	x	x	x	13.5%
O=C(NC(NC(=O)c1ccccc1)c1ccc(Cl)cc1)c1ccccc1	x	x	x	x	x	3.9%
CC(C)(C)OC(=O)CNC(=O)c1[nH]cnc1C(=O)NC(c1ccccc1)c1ccccc1	23.1µM*	-11.7%	u	6.31µM*	u	-1.7%
CC(=O)N1c2ccccc2[C@@H](C)[C@@H]1C	-13.1%	u	-9.9%	x	x	0.0%
Cc1cc(C(=O)N2CCCn3ccnc3C2c2cnn(C)c2)n[nH]1 (configuration not stated)	x	x	x	x	x	88.1%
COc1ccc(-c2n[nH]c3c2CC(=O)N(Cc2ccccn2)C3)cn1	x	x	x	x	x	19.4%[176 µM]
O=C(CN1C(=O)/C(=C/c2ccccc2)SC1=S)N1CCN(CCc2ccccn2)CC1	8.2µM*	-23.0%	11.6µM*	u	-18.2%	-4.6%
COc1ccc(-c2csc(NC(=O)[C@H](C)N3C(=O)C4CC=CCC4C3=O)n2)cc1OC (some centres not stated)	u	u	u	x	x	-9.9%
CN(C)c1ccc(C(=O)Nc2cccc(-c3nc4cccnc4s3)c2)cc1	5.8µM*	x	10.3µM*	x	x	-24.1%
CC(C)n1nccc1N(Cc1ccc(Br)cc1)S(=O)(=O)c1ccccc1	23.1µM*	u	u	1.2%	10.8%	-11.2%
Cc1nc(-n2ccc3nc4ccn(C5CCCCCC5)c(=O)c4cc3c2=O)n[nH]1	x	x	x	x	x	56.2%
N#CCCn1cc(C=C(C#N)C#N)c(-c2ccc(Cl)cc2)n1	16.4µM*	8.8%	u	-131.5%	u	-22.0%
CN(C)c1ccc(/C=C/c2ccnc3ccc(I)cc23)cc1	3.16µM*	x	3.98µM*	x	x	x
Cc1cccc(N2CCN(C(C(=O)NCc3ccccc3)c3ccco3)CC2)c1C (configuration not stated)	u	x	u	x	x	-10.2%
